# According to PubChem BioAssay (EPA / NIEHS):
# Active and inactive are the calls of the source. The calls were made as follows: active = hit-call score of the fitted dose curve at least 0.9, where 1 is the maximum; inactive = score below 0.9.
# Assay: APR_HepG2_CellCycleArrest_1hr: Apredica 1-hour HepG2 Assay for Cell Cycle Arrest (AID 2282666)
# Conditions: high-content imaging, actives raise or lower the signal
# Method: APR_HepG2_1hr is a cell-based, multiplexed-readout assay that uses HepG2, a human liver cell line, with measurements taken at 1 hour after chemical dosing in a 384-well plate.APR_HepG2_CellCycleArrest_1hr is one of 10 assay component(s) measured or calculated from the APR_HepG2_1hr assay. It is designed to make measurements of cell phenotype, a form of morphology reporter, as detected with fluorescence intensity signals by HCS Fluorescent Imaging technology.Data from the assay component APR_HepG2_CellCycleArrest_1hr was analyzed into 1 assay endpoint. This assay endpoint, APR_HepG2_CellCycleArrest_1hr, was analyzed with bidirectional fitting relative to DMSO as the negative control and baseline of activity. Using a type of morphology reporter, measures of all nuclear dna for gain or loss-of-signal activity can be used to understand the signaling at the pathway-level as they relate to the gene . Furthermore, this assay endpoint can be referred to as a primary readout, because this assay has produced multiple assay endpoints where this one serves a signaling function. To generalize the intended target to other relatable targets, this assay endpoint is annotated to the cell cycle intended target family, where the subfamily is arrest.
# Cells were treated with dimethyl sulfoxide (DMSO) as a solvent control at a final concentration of 0.5% v/v or with compounds in DMSO with a resulting final DMSO concentration of 0.5% v/v. Compound treatment was done at concentrations of 0.39, 0.78, 1.56, 3.12, 6.24, 12.5, 25, 50, 100, and 200 uM in duplicate on each plate. Cells were treated with compounds for 1, 24, or 72 hr. Carbonyl […] m-chloro-phenylhydrazone (CCCP) and taxol were used as positive controls for mitochondrial function and cytoskeletal stability, respectively; DMSO served as the negative control for this experiment. Cells were fixed by the direct addition of 50 uL formaldehyde in Hank's Balanced Salt Solution (HBSS) to a final concentration of 3.7%. After incubation in the fixation medium for 30 min at room temperature (293-298 K), cells were rinsed twice with HBSS and treated with cell permeabilization buffer (16 uL of 0.5% Triton X-100) for 10 min at room temperature (293-298 K) before labeling. For mitochondrial membrane potential and mitochondrial measurements, pre-fixed cells were incubated with 50 uL of MitoTracker Red CMXRos (Invitrogen) at a concentration of 250 nM for 30 min before fixation. In the remaining cases, post-fixed cells were labeled by incubation with a multiplexed mixture of primary antibodies in HBSS for 60 min at room temperature (293-298 K) to detect immunoreactivity of c-Jun (1:500), phospho-histone H3 (1:100), phospho-histone H2A.x (1:200), p53 (1:400), alpha-tubulin (1:200) and Hoechst 33342 (2 ug/mL). Cells were labeled for multiplexed imaging on two separate plates: a) Hoechst 33342, MitoTracker Red, phospho-histone H3, and alpha-tubulin, and b) Hoechst 33342, phospho-histone H2A.x, and c-Jun. A final rinse with HBSS (50 uL) was performed before analysis. The primary and secondary antibodies for the proteins were phospho-histone H3 (rabbit anti-phospho-histone H3 and FITC-donkey anti-rabbit IgG), phospho-histone H2A.x (mouse anti-phospho-histone H2A.x and FITC-donkey anti-mouse IgG), c-Jun (rabbit anti-phospho-c-Jun and Cy3-donkey anti-rabbit IgG), p53 (sheep anti-p53 and Cy5-donkey anti-sheep IgG), alpha-tubulin (mouse anti-alpha-tubulin and Cy5-donkey anti-mouse IgG). These antibodies are available as the CellCiphr HepG2 assay kit (Millipore).Digital images of each well were captured using a Cellomics ArrayScan VTI (Thermo Scientific Cellomics) (0.8 NA objective, 0.63x optical coupler, and XF-93 filter set) at 20x magnification. The images were acquired using the autofocus feature of the ArrayScan instrument, which entails the following steps. First, the camera focuses on channel 1 (Hoechst 33342), where nuclei are identified. Second, a Z offset of 1 um is used for capturing mitochondria (MitoTracker Red). […]
row,Structure (SMILES),outcome
1,COC(=O)c1ccc(I)cc1S(=O)(=O)NC(=O)Nc1nc(C)nc(OC)n1,inactive
2,CCN(Cc1c(F)cccc1Cl)c1c([N+](=O)[O-])cc(C(F)(F)F)cc1[N+](=O)[O-],inactive
3,CCCCOC(=O)C(C)Oc1ccc(Oc2ccc(C(F)(F)F)cn2)cc1 (stereo not given),inactive
4,COc1nc(C)nc(NC(=O)NS(=O)(=O)c2ccccc2OCCCl)n1,inactive
5,CCCOC(=O)c1ccc(C(=O)OCCC)nc1,inactive
6,CCCCOC(=O)[C@@H](C)Oc1ccc(Oc2ccc(C(F)(F)F)cn2)cc1,inactive
7,CCCOC(=O)NCCCN(C)C,inactive
8,CCCCCCC(C)OC(=O)COc1nc(F)c(Cl)c(N)c1Cl (stereo not given),inactive
9,CCCCOCCOCCOCc1cc2c(cc1CCC)OCO2,inactive
10,S=C([S-])NCCNC(=S)[S-].[Mn+2],inactive
11,CC(C)(c1ccc(O)cc1)c1ccc(O)cc1,inactive
12,CCC(O)=C1C(=O)CC(C(=O)O)CC1=O (stereo not given),inactive
13,CCN(CC)C(=O)c1cccc(C)c1,inactive
14,CCCN(CCC)C(=O)SCC,inactive
15,COC(=O)c1ccc(CNS(C)(=O)=O)cc1S(=O)(=O)NC(=O)Nc1nc(OC)cc(OC)n1,inactive
16,Cc1nn(C)c(Oc2ccccc2)c1C=NOCc1ccc(C(=O)OC(C)(C)C)cc1,inactive
17,COC(=O)c1ccccc1S(=O)(=O)NC(=O)Nc1nc(OC(F)F)cc(OC(F)F)n1,inactive
18,C#CCOC(=O)[C@@H](C)Oc1ccc(Oc2ncc(Cl)cc2F)cc1,inactive
19,CCSC(=O)N(CC(C)C)CC(C)C,inactive
20,COCCO,inactive

row,Structure (SMILES),outcome
1,C=CCOC(Cn1ccnc1)c1ccc(Cl)cc1Cl (stereo not given),inactive
2,CCOC(=O)NCCOc1ccc(Oc2ccccc2)cc1,inactive
3,CCCCC(CC)CN1C(=O)C2C3C=CC(C3)C2C1=O (stereo not given),inactive
4,COC(=O)c1c(Cl)nn(C)c1S(=O)(=O)NC(=O)Nc1nc(OC)cc(OC)n1,inactive
5,S=C(S)NCCNC(=S)S.[Mn+2].[S-]C([S-])=NCCN=C([S-])[S-].[Zn+2],inactive
6,CC1(C)C(C=C(Cl)Cl)C1C(=O)OCc1cccc(Oc2ccccc2)c1 (stereo not given),inactive
7,Oc1ccc(C(c2ccc(O)cc2)C(Cl)(Cl)Cl)cc1,inactive
8,CCNc1nc(N)nc(Cl)n1,inactive
9,CCOC(=O)COc1cc(-n2ncc(C(F)(F)F)c(C)c2=O)c(F)cc1Cl,inactive
10,CC(C)(C)[C@@H](O)[C@@H](Cc1ccc(Cl)cc1)n1cncn1,inactive
11,COc1c(Cl)ccc(Cl)c1C(=O)O,inactive
12,OB(O)O,inactive
13,CCOC(=O)C(C)Oc1ccc(Oc2cnc3cc(Cl)ccc3n2)cc1 (stereo not given),inactive
14,c1ccc2[nH]c(-c3cscn3)nc2c1,inactive
15,COC(=O)c1ccccc1C(=O)O,inactive
16,COC(=O)c1cccc(C)c1S(=O)(=O)NC(=O)Nc1nc(OCC(F)(F)F)nc(N(C)C)n1,inactive
17,CCCCC(CC)COC(=O)c1ccccc1C(=O)O (stereo not given),inactive
18,CCC(C)OC(=O)N1CCCCC1CCO (stereo not given),inactive
19,CCCN(CCC)c1c([N+](=O)[O-])cc(C(F)(F)F)c(N)c1[N+](=O)[O-],inactive
20,CN(C)C(=O)Nc1ccc(Cl)c(Cl)c1,inactive
